BL2 CD40 inh: CD40 pathway inhibition in BL2 cells; AID 1053188; inhibition, % at 10 µM; 83,000 compounds, 0.94% hits; BL2 NF-kB luciferase reporter, CD40L-induced, 4 h;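 active = mean inhibition of at least 50% with a set share of replicates also reaching that level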;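 also: 0% = neutral control wells and 100% = IKK inhibitor VII at 50 µM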
An asterisk follows results filed as active; + = active, no number; ! = repeats disagree; [ ] = dose if it differs, or a comment. The full list was thinned out, with hits kept by preference.

SMILES	BL2 CD40 inh
C[C@@H]1CCCCO[C@H](CN(C)Cc2ccc(C(F)(F)F)cc2)[C@H](C)CN([C@@H](C)CO)C(=O)c2cc(NC(=O)Nc3cccc4ccccc34)ccc2O1	15[25 µM]
O=C(N/N=C1\CCc2ccccc21)c1ccccc1O	25
O=C(CCS(=O)(=O)c1ccccc1)Nc1ccc(N2CCOCC2)cc1	-25
Oc1ccc(CN2CCN(c3ccccc3)CC2)c2cccnc12	-13
N#C[C@@H]1[C@@H](c2ccc(C#Cc3ccccc3F)cc2)[C@H](CO)N1C(=O)C1CCC1	-29
O=C(/C=C/c1ccccc1)c1ccccc1	-42
COc1cccc(-c2ccc(C3[C@H]4CNC[C@@H]3N4Cc3ccc4c(c3)OCO4)cc2)c1 (some centres undefined)	-56[25 µM]
O=C(COc1ccc2c(c1)OCO2)Nc1ccc(Cl)cn1	-71
Cc1ccccc1S(=O)(=O)N1[C@@H](C#N)[C@@H](c2ccc(C#CC3CCCCC3)cc2)[C@@H]1CO	-10
N#Cc1cccc(-c2ccc(C3[C@@H]4CN(C(=O)C5CC5)C[C@H]3N4)cc2)c1 (some centres undefined)	76*!
CCn1c(CNC(=O)C(C)(C)C)nc2ccccc21	4
COC(=O)Cn1cnc2sc3c(c2c1=O)CCCC3	3
C[C@H](CO)N1C[C@H](C)[C@H](CN(C)C(=O)Nc2ccc(F)cc2)Oc2c(NS(=O)(=O)c3cn(C)cn3)cccc2C1=O	0[25 µM]
Cc1cccc(-c2ccc(C3[C@@H]4CN(C(=O)C5CCC5)C[C@H]3N4)cc2)c1 (some centres undefined)	14
O=C(C[C@@H]1C[C@H]2c3cc(NC(=O)Cc4ccncc4)ccc3O[C@H]2[C@@H](CO)O1)NCCN1CCCCC1	-1[25 µM]
Cc1cc(C(=O)COC(=O)c2ccc(Cl)c(S(N)(=O)=O)c2)c(C)n1CC1CCCO1 (centres undefined)	18
Cc1ccc(NC(=O)c2cc(-c3ccccc3)nn2-c2ccccc2)cc1	-3
C[C@H]1CN(C)C(=O)c2cccnc2O[C@H]1CN(C)C	16
O=C1C[C@H](c2ccccc2)C(=O)N[C@H](c2ccccc2)C/C=C\C[C@H](c2ccccc2)N1	9[25 µM]
Cc1ccc2nc(-c3cc(-c4ccccc4)no3)cn2c1	63*
CO[C@@H](CN(C)C(=O)c1cnccn1)[C@H](C)CN([C@H](C)CO)S(=O)(=O)c1ccccc1	7[25 µM]
Cc1noc(C)c1S(=O)(=O)N(C)C[C@H]1OCc2ccccc2-c2c(n(C)c3ccccc23)C(=O)N([C@@H](C)CO)C[C@H]1C	65*[25 µM]
Cc1ccc(N2C(=O)c3cccc4c([N+](=O)[O-])ccc(c34)C2=O)c2cccnc12	2
Oc1ccc(Cc2ccccc2)c2cccnc12	83*
CCS(=O)(=O)c1c([N+](=O)[O-])ncn1C	95*
SMILES	BL2 CD40 inh
COc1ccc2c3c([nH]c2c1)[C@H](CO)N(C(=O)Nc1ccc(F)cc1)CC31CN(Cc2cc(-c3ccccc3)on2)C1	40[25 µM]
CC(=O)Nc1ccc2c(c1)-c1ccc(F)cc1C2	-6
C[C@H](C(=O)N(C)C[C@H]1OCc2ccccc2-c2ccccc2C(=O)N([C@H](C)CO)C[C@@H]1C)c1ccccc1	-5
CC(C)NC(=O)Nc1ccc2c(c1)C(=O)N(C)C[C@H](C)[C@@H](CN(C)S(C)(=O)=O)O2	4
C[C@H](CO)N1C[C@H](C)[C@H](CN(C)S(=O)(=O)c2ccc(Oc3ccccc3)cc2)OCc2cn(nn2)CCCC1=O	4
C[C@H](CO)N1C[C@H](C)[C@H](CN(C)S(=O)(=O)c2ccc(Cl)cc2)OCc2ccccc2-c2ccccc2C1=O	25
Cc1ccc(S(=O)(=O)N2C[C@@H]3N[C@H](C2)C3c2ccc(-c3cccc(C#N)c3)cc2)cc1 (some centres undefined)	21[25 µM]
CCOC(=O)c1cc2c(=Cc3ccc(N(C)C)cc3)c3ccccc3n2[n+]1C	24
CCCNC(=O)N[C@@H]1C=C[C@H](CC(=O)N2CCN(C)CC2)O[C@H]1CO	5[25 µM]
CC(=NNC(=S)N1CC2CCC(CC2)C1)c1ccccn1	-17
O=C(Nc1ccc(C(F)(F)F)cc1)N1C[C@@H]2N[C@H](C1)C2c1ccc(/C=C/c2ccccc2)cc1 (some centres undefined)	45
N#Cc1cccc(-c2ccc([C@@H]3[C@H]4CN(C(=O)Nc5cccc(F)c5)CCCCN4[C@H]3CO)cc2)c1	18[25 µM]
CCS(=O)(=O)N1CCC2(CC1)CN(C(=O)c1cccc(F)c1)[C@@H](CO)c1c2c2ccc(OC)cc2n1C	10[25 µM]
O=[N+]([O-])c1cccc(/C=C/c2ccccn2)c1	-58
c1ccc(-c2nc3ccccc3s2)nc1	-84
COc1ccc(S(=O)(=O)Nc2ccc3c(c2)C(=O)N([C@H](C)CO)C[C@@H](C)[C@H](CN(C)Cc2ccc(C(F)(F)F)cc2)OCCCC[C@@H](C)O3)cc1	50*[25 µM]
COc1ccc(OC)c2c(=S)c3ccccc3[nH]c12	+[25 µM]
O=C1C=C(NCCc2cc(Br)c(O)c(Br)c2)C(=O)c2ncccc21	32
C[C@@H]1CCCCO[C@H](CN(C)CC2CCCCC2)[C@H](C)CN([C@H](C)CO)C(=O)c2cc(NS(C)(=O)=O)ccc2O1	15[25 µM]
c1csc(-c2nc3ccccc3s2)c1	-97
CC(C)CCCCCCCCCCCCC(=O)NCC(=O)NC1C(O)C(O)C(Nc2ncnc3nc[nH]c23)OC1C(O)CO (centres undefined)	104*
COCCN(C[C@H]1[C@H](c2ccccc2)[C@@H](CO)N1C(=O)C1CC1)C(C)=O	-3[25 µM]
CC(C)C[C@@H](C=O)NC(=O)[C@H](CC(C)C)NC(=O)[C@H](CC(C)C)NC(=O)OCc1ccccc1	64*[25 µM]
CCOC(=O)c1c(C)nc(C)c(C(=O)OCC)c1-c1cccc([N+](=O)[O-])c1	-3
c1coc(-c2nnc(-c3ccc4c(c3)OCO4)o2)c1	-46
SMILES	BL2 CD40 inh
CC(C)NC(=O)N(C)C[C@H]1Oc2c(cccc2N(C)C)C(=O)N(C)C[C@@H]1C	5
CC1(C)CC(NS(=O)(=O)c2cccc3ccccc23)CC(C)(C)N1	6
CNC[C@H]1Oc2ccc(NC(C)=O)cc2CC(=O)N(C)C[C@H]1C	1
O=C(NC(=S)/C(=C1\CCCCCN1)[N+](=O)[O-])c1ccccc1	72*
Cc1cc(-c2nc3ccccc3s2)ccc1N	56*
CC1(C)CC(C(CC(=O)O)c2ccccc2)CCO1 (centres undefined)	-3
COc1ccc(NC(=O)N2C[C@@H]3N[C@H](C2)C3c2ccc(-c3ccncc3)cc2)cc1 (some centres undefined)	-4[25 µM]
CC(C)C#Cc1ccc([C@@H]2[C@@H](CO)N(C(=O)C3CC3)[C@H]2C#N)cc1	-2[25 µM]
CN1C(=O)c2cc(NC(=O)c3ccc(F)cc3)ccc2OC[C@@H]2O[C@@H](CC(=O)NCC3CCCCC3)CC[C@H]21	-1
Cc1ccc(-c2cc(C(=O)N(C)CC(=O)Nc3ccccc3Br)c3ccccc3n2)o1	55*
COc1ccc(C(=O)Nc2ccc3c(c2)OCCO3)c(OC)c1	-26
Cc1cc(Br)c(OCc2ccc(C(=O)N/N=C/c3ccc[nH]3)cc2)c(Br)c1	75*
C[C@@H]1CN([C@@H](C)CO)C(=O)CCCn2cc(nn2)CO[C@@H]1CN(C)C(=O)NC1CCCC1	-1
CC(=O)N/C(N)=N/c1nc(=O)c2ccccc2s1	-97
CN(C)C(=O)C[C@@H]1CC[C@@H]2[C@@H](COc3ccc(NC(=O)C4CCC4)cc3C(=O)N2C)O1	-2
CN(C)C(=O)c1ccc(-c2ccc3c(c2)[C@H]2[C@H](CCN2C(=O)C2CCC2)[C@@H](CO)N3C)cc1	17
O=C(COc1ccc2c(c1)OCO2)Nc1nnc(Cc2ccccc2)s1	12
COc1ccc(-c2ccccc2[C@H]2[C@@H](C#N)N(C(=O)C3CCCC3)[C@@H]2CO)cc1	-3
COc1cccc(C#Cc2ccc([C@@H]3[C@@H](CO)N(C(=O)C4CCOCC4)[C@H]3C#N)cc2)c1	55*
